Results: PubChem BioAssay AID1159580 (chemical genetic matrix, 2015)
Out of some 5,500 compounds screened, about 2,000 (36%) were called active. Roughly 18% stayed inconclusive and do not appear here. No stated cut-off is given here; in the data, active means normalized growth mostly below about 0.91 (no sharp cut-off); inconclusive means no clear call, values can overlap the other calls; inactive means mostly above about 0.92. The list shows a part of the results.

Experiment: chemical genetic growth profiling, strain panel (AID 1159580);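 further: tested at 20 µM; growth read once vehicle control cultures reached saturation at 30 °C; 1 = growth at the plate median or of vehicle wells; lower values mean less growth of the strain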
Settings: growth OD

Measured: normalized growth

Cc1cn([C@H]2C[C@H](N=[N+]=[N-])[C@@H](CO)O2)c(=O)[nH]c1=O
inactive: S. cerevisiae deletion strains, locus YJR066W, strain TOR1, active compounds read low 0.932 | S. cerevisiae deletion strains, locus YKL009W, strain mrt4, active compounds read low 0.995 | S. cerevisiae deletion strains, locus YKL068W, active compounds read low 1.01 | S. cerevisiae deletion strains, locus YKL085W, strain MDH1 (second series), active compounds read low 1.01 | S. cerevisiae deletion strains, locus YKL085W, strain MDH1, active compounds read low 1.01 | S. cerevisiae deletion strains, locus YKL160W, strain elf1, active compounds read low 0.975 | S. cerevisiae deletion strains, locus YKL190W, strain CNB1, active compounds read low 1.01 | S. cerevisiae deletion strains, locus YKR001C, strain vps1, active compounds read low 1.02 | S. cerevisiae deletion strains, locus YKR026C, strain gcn3, active compounds read low 0.988 | S. cerevisiae deletion strains, locus YKR091W, strain srl3, active compounds read low 0.999 | S. cerevisiae deletion strains, locus YLL001W, strain dnm1, active compounds read low 0.978 | S. cerevisiae deletion strains, locus YLL026W, active compounds read low 0.996 | S. cerevisiae deletion strains, locus YLL041C, strain sdh2, active compounds read low 0.993 | S. cerevisiae deletion strains, locus YLR027C, strain aat2, active compounds read low 0.99 | S. cerevisiae deletion strains, locus YLR039C, strain RIC1, active compounds read low 0.989 | S. cerevisiae deletion strains, locus YLR058C, strain SHM2, active compounds read low 1.01 | S. cerevisiae deletion strains, locus YLR102C, strain apc9, active compounds read low 1.01 | S. cerevisiae deletion strains, locus YLR113W, strain HOG1, active compounds read low 0.936 | S. cerevisiae deletion strains, locus YLR221C, strain rsa3, active compounds read low 1.02 | S. cerevisiae deletion strains, locus YLR258W, strain gsy2, active compounds read low 0.97 | S. cerevisiae deletion strains, locus YLR262C, strain YPT6 (second series), active compounds read low 0.998 | S. cerevisiae deletion strains, locus YLR262C, strain YPT6, active compounds read low 1.01 | S. cerevisiae deletion strains, locus YLR268W, strain sec22, active compounds read low 1 | S. cerevisiae deletion strains, locus YLR320W, strain mms22, active compounds read low 0.981 | S. cerevisiae deletion strains, locus YLR330W, strain CHS5, active compounds read low 1 | S. cerevisiae deletion strains, locus YLR342W, strain FKS1 (second series), active compounds read low 0.991 | S. cerevisiae deletion strains, locus YLR342W, strain FKS1, active compounds read low 1.01 | S. cerevisiae deletion strains, locus YLR357W, strain rsc2, active compounds read low 0.935 | S. cerevisiae deletion strains, locus YLR370C, strain arc18, active compounds read low 0.98 | S. cerevisiae deletion strains, locus YLR371W, strain rom2, active compounds read low 1.01 | S. cerevisiae deletion strains, locus YLR384C, strain iki3, active compounds read low 1 | S. cerevisiae deletion strains, locus YLR418C, strain cdc73, active compounds read low 1.04 | S. cerevisiae deletion strains, locus YML016C, strain PPZ1, active compounds read low 1 | S. cerevisiae deletion strains, locus YML032C, strain rad52, active compounds read low 1.01 | S. cerevisiae deletion strains, locus YML120C, strain ndi1, active compounds read low 1.01 | S. cerevisiae deletion strains, locus YML124C, strain tub3, active compounds read low 1.01 | S. cerevisiae deletion strains, locus YMR058W, strain fet3, active compounds read low 1.02 | S. cerevisiae deletion strains, locus YMR078C, strain ctf18, active compounds read low 1 | S. cerevisiae deletion strains, locus YMR125W, strain sto1, active compounds read low 0.999 | S. cerevisiae deletion strains, locus YMR129W, active compounds read low 0.99 | S. cerevisiae deletion strains, locus YMR205C, strain PFK2, active compounds read low 0.975 | S. cerevisiae deletion strains, locus YMR223W, strain ubp8, active compounds read low 1 | S. cerevisiae deletion strains, locus YMR231W, strain pep5, active compounds read low 1 | S. cerevisiae deletion strains, locus YMR263W, strain SAP30, active compounds read low 1.01 | S. cerevisiae deletion strains, locus YMR307W, strain GAS1, active compounds read low 1.02 | S. cerevisiae deletion strains, locus YNL067W, strain RPL9B, active compounds read low 1.02 | S. cerevisiae deletion strains, locus YNL071W, strain lat1, active compounds read low 1.01 | S. cerevisiae deletion strains, locus YNL153C, strain GIM3, active compounds read low 1 | S. cerevisiae deletion strains, locus YNL183C, strain NPR1, active compounds read low 0.911 | S. cerevisiae deletion strains, locus YNL209W, strain ssb2, active compounds read low 0.994 | S. cerevisiae deletion strains, locus YNL233W, strain BNI4, active compounds read low 0.991 | S. cerevisiae deletion strains, locus YNL248C, strain rpa49, active compounds read low 0.981 | S. cerevisiae deletion strains, locus YNL250W, strain rad50, active compounds read low 1.02 | S. cerevisiae deletion strains, locus YNL271C, strain bni1, active compounds read low 1.02 | S. cerevisiae deletion strains, locus YNL298W, strain CLA4, active compounds read low 1.02 | S. cerevisiae deletion strains, locus YNL307C, strain MCK1, active compounds read low 1.01 | S. cerevisiae deletion strains, locus YNL322C, strain KRE1 (second series), active compounds read low 0.972 | S. cerevisiae deletion strains, locus YNL322C, strain KRE1, active compounds read low 1 | S. cerevisiae deletion strains, locus YNR049C, strain mso1, active compounds read low 0.996 | S. cerevisiae deletion strains, locus YNR052C, strain pop2, active compounds read low 1.01 | S. cerevisiae deletion strains, locus YOL006C, strain TOP1, active compounds read low 1 | S. cerevisiae deletion strains, locus YOL012C, strain htz1 1.05 | S. cerevisiae deletion strains, locus YOL147C, strain pex11, active compounds read low 1.01 | S. cerevisiae deletion strains, locus YOR001W, strain rrp6, active compounds read low 1.02 | S. cerevisiae deletion strains, locus YOR061W, strain CKA2, active compounds read low 1.01 | S. cerevisiae deletion strains, locus YOR069W, strain VPS5, active compounds read low 1.01 | S. cerevisiae deletion strains, locus YOR070C, strain gyp1, active compounds read low 0.998 | S. cerevisiae deletion strains, locus YOR080W, strain dia2, active compounds read low 0.999 | S. cerevisiae deletion strains, locus YOR083W, strain WHI5, active compounds read low 0.946 | S. cerevisiae deletion strains, locus YOR106W, strain vam3, active compounds read low 0.999 | S. cerevisiae deletion strains, locus YOR136W, strain idh2, active compounds read low 1.02 | S. cerevisiae deletion strains, locus YOR144C, strain elg1, active compounds read low 1.01 | S. cerevisiae deletion strains, locus YOR184W, strain ser1, active compounds read low 1.01 | S. cerevisiae deletion strains, locus YOR231W, strain MKK1, active compounds read low 0.982 | S. cerevisiae deletion strains, locus YOR265W, strain rbl2, active compounds read low 1.01 | S. cerevisiae deletion strains, locus YOR270C, strain vph1, active compounds read low 1.06 | S. cerevisiae deletion strains, locus YOR290C, strain snf2, active compounds read low 0.993 | S. cerevisiae deletion strains, locus YOR316C, strain cot1, active compounds read low 1.01 | S. cerevisiae deletion strains, locus YPL051W, strain arl3, active compounds read low 0.985 | S. cerevisiae deletion strains, locus YPL055C, strain LGE1, active compounds read low 1.03 | S. cerevisiae deletion strains, locus YPL078C, strain atp4, active compounds read low 0.99 | S. cerevisiae deletion strains, locus YPL106C, strain sse1, active compounds read low 0.94 | S. cerevisiae deletion strains, locus YPL240C, strain hsp82, active compounds read low 0.994 | S. cerevisiae deletion strains, locus YPL241C, strain CIN2, active compounds read low 1 | S. cerevisiae deletion strains, locus YPL256C, strain CLN2, active compounds read low 0.942 | S. cerevisiae deletion strains, locus YPR119W, strain clb2, active compounds read low 1.01 | S. cerevisiae deletion strains, locus YPR141C, strain kar3, active compounds read low 1.01 | S. cerevisiae deletion strains, locus YPR163C, strain tif3, active compounds read low 1.01 | S. cerevisiae deletion strains, locus YPR167C, strain met16, active compounds read low 1.01 | S. cerevisiae deletion strains, strain wtn01, active compounds read low 1.01 | S. cerevisiae strains, strain wild type, active compounds read low 1
